Screens: PubChem BioAssay, Johns Hopkins Ion Channel Center
This is a sample that favours compounds with a hit; in the whole collection about 2.4% have one here.
ANO1 block: TMEM16A chloride channel inhibitors, primary screen, cell-based, HTS; Anoctamin-1 (Mus musculus), Q8BHY3; HEK293 TMEM16A/YFP iodide influx fluorescence, ionomycin; normalized B-score (activity score, 25-100; higher = stronger inhibition) at 10 µM; hit rate 1.2% among 310,000; AID 588511, 2011;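 active = ratio plate-corrected score three or more library SD toward inhibition, starting fluorescence score within five deviations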;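 note: score derived from kinetic fluorescence span divided by baseline fluorescence per well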
Target sequence (Q8BHY3 whole entry, looked up): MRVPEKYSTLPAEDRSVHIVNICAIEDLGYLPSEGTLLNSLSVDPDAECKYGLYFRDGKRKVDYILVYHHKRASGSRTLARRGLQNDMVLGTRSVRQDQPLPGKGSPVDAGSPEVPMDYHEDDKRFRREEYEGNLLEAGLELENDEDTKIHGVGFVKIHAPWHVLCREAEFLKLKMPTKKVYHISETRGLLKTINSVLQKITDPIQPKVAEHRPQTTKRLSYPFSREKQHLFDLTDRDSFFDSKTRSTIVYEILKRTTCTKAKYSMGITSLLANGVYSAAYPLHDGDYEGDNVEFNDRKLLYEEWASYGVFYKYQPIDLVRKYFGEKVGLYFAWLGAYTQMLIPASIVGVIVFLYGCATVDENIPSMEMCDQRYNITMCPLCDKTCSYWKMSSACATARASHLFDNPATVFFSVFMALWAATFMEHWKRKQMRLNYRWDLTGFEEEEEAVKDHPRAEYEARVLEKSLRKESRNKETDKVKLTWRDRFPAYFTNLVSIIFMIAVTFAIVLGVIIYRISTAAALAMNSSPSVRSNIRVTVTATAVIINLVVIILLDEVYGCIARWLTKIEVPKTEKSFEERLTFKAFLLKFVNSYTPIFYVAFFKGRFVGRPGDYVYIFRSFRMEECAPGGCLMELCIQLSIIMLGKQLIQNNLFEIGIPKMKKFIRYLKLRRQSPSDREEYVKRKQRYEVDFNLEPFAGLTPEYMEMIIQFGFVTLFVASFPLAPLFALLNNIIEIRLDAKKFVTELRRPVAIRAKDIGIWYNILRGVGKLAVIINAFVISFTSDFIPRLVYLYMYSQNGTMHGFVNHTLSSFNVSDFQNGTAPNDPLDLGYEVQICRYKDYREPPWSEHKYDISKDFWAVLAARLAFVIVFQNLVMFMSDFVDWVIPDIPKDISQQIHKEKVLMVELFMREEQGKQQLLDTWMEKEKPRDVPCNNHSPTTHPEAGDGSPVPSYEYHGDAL
CHT block: inhibitors of human choline transporter CHT; High affinity choline transporter 1 (Homo sapiens), Q9GZV3; CHT-expressing cells, membrane potential dye, choline response; stronger effect = lower value; B-score at 10 µM; hit rate 0.86% among 310,000;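 active = B-score over 3 SD under the library average, and starting fluorescence ratio not unusually high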;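 note: choline stimulus applied at its EC90 after an EC20 pre-addition; B-score computed on integrated fluorescence ratio after choline addition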
CHT allo act: CHT positive allosteric modulators, primary screen, cell-based, membrane potential dye, choline EC20; CHT-expressing cells; stronger effect = higher value; LV-AA mutant CHT in HEK293 cells; B-score at 10 µM; hit rate 0.49% among 310,000; AID 488977, 2010;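 active = initial fluorescence not abnormally high and integrated response B-score, plate-corrected, over 3 SD above library mean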
ANO1 activ: TMEM16A chloride channel activators or potentiators, primary screen, cell-based, HTS; Anoctamin-1 (Mus musculus), Q8BHY3; B-score at 10 µM; HEK293 TMEM16A/YFP-H148Q/I152L, iodide quench fluorescence; stronger effect = lower value; hit rate 0.3% among 340,000;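 active = fluorescence-ratio B-score plate-corrected deviation score at least 3 library SD below zero, with starting fluorescence score within 5 deviations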;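 note: channel opened by trigger with iodide after compound preincubation; score built on the fluorescence ratio of max minus min over baseline; more negative score means more quench and so TMEM16A activation or potentiation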
CHT inh conf: CHT inhibitors, confirmation, cell-based, membrane potential dye, duplicate. CHT-expressing cells, choline membrane potential dye; LV-to-AA substituted CHT, HEK293 cells. CHT activity remaining % of control (stronger effect = lower value), % at 10 µM. hit rate 70% among 2,400. shares compounds with CHT block;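 active = choline transporter activity left, mean of duplicates at 10 µM, below buffer-only control mean minus 3 SD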;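 note: depolarization triggered by choline at its EC90 following an EC20 pre-addition; 0% = hemicholinium-3 full block and 100% = buffer-only control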
HEK293 CHT ctr: membrane potential effects in parental HEK293, counter-screen for CHT inhibitor project, cell-based, membrane potential dye. membrane potential ratio readout (active if shifted either direction beyond buffer ±3SD; no single direction) at 10 µM. shares compounds with CHT block. hit rate 4% among 2,400. choline response; active = decrease or increase beyond buffer ±3SD. AID 493222, 2011;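 note: parental cells lack the transporter so any hit is non-specific; ratio is peak minus trough fluorescence over baseline after EC90 choline challenge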
CHT act confirm: CHT activators, confirmation, cell-based, membrane potential dye, duplicate | shares compounds with CHT allo act | CHT-expressing cells, membrane potential dye fluorescence (FDSS); % of choline EC20–EC90 response window; HEK293 expressing CHT LV-AA mutant; choline added at its EC20 | activation, % at 10 µM | hit rate 91% among 2,500 | AID 504833, 2011;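 active = primary screen active, with duplicate mean activation above negative control mean plus 3 SD, cut at about 11% in these data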
HEK293 MP dye: membrane potential response in parental HEK293 cells, counter-screen for CHT activator project, cell-based, membrane potential dye; shares compounds with CHT allo act; membrane potential dye fluorescence (FDSS); measured after EC20 choline addition; ratio readout change at 10 µM, hits read low; hit rate 62% among 2,500;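 active = duplicate-averaged ratio beyond 3 SD from buffer wells, up or down, though filed actives are nearly all decreases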
TMEM16A reconf: TMEM16A chloride channel inhibitors, confirmation, cell-based, re-confirmation; shares compounds with ANO1 block; HEK293 TMEM16A/YFP-H148Q, iodide quench fluorescence; ionomycin added to raise cell calcium; inhibition, % at 10 µM; hit rate 39% among 2,300;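 active = mean duplicate percent inhibition, scaled so buffer wells are 0 and the reference blocker 100, over three buffer SD above buffer mean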
HEK293 Ca mobil: calcium mobilization in TMEM16A/YFP HEK293 cells, confirmation, counter-screen for TMEM16A inhibitor project; shares compounds with ANO1 block; Fluo4 calcium mobilization; calcium response (% of ionomycin), % at 10 µM; hit rate 2% among 2,300;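 active = duplicate-averaged calcium signal over 20% of the ionomycin maximum, relative to buffer baseline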;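 note: each well's signal is peak minus trough fluorescence divided by its pre-addition baseline; 0% = buffer wells and 100% = ionomycin wells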
Parental YFP cnt: iodide YFP quench changes in parental YFP-HEK293, counter-screen for TMEM16A inhibitor project, cell-based; shares compounds with ANO1 block; ionomycin; YFP ratio F(max-min)/F0 at 10 µM; 2,300 tested, under 10 active; AID 652233, 2013;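 active = yellow fluorescent protein signal ratio exceeding the buffer control mean by over 5 SD of those controls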;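 note: ratio is mean of duplicate wells from kinetic YFP trace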
ClC-1 inh: ClC-1 chloride channel inhibition, selectivity assay for TMEM16A inhibitor project, cell-based, voltage-dependent ClC-1. 2,300 tested, under 10 active. shares compounds with ANO1 block. CHO ClC-1-YFP, iodide influx fluorescence quench; iodide control reads 0, buffer control 100. ratio percent, % at 10 µM;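 active = duplicate-mean ratio percent above the mean of iodide-only control wells, which defines zero, plus 5 of their SD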;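 note: higher percent means stronger block of ClC-1 iodide influx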
An asterisk follows results filed as active; i = inactive; nt = no result given; ! = not confirmed by another sample.

SMILES	ANO1 block	CHT block	CHT allo act	ANO1 activ	CHT act confirm	HEK293 MP dye	others
CC(C)N(C(=O)[C@H]1C[C@H](CC(=O)NCCCN(C)C)C(=O)N2CCc3c([nH]c4ccc(Cl)cc34)[C@]12C)C(C)C	nt	nt	nt	i	nt	nt
COc1ccc(Br)cc1CN(C)CC(=O)Nc1c(Cl)cccc1Cl	i	i	i	i	7	i
CCOc1ccc(S(=O)(=O)N2c3ccccc3CC2C)cc1 (configuration not stated)	100*	i	i	i	39*	i	TMEM16A reconf=i;HEK293 Ca mobil=i;Parental YFP cnt=-1.1;ClC-1 inh=-8
CCOc1ccc(NC(=O)CN(C)C(=O)CCNC(=O)c2ccc(Br)cc2)cc1OCC	i	i	i	i	nt	nt
Cc1ccc(S(=O)(=O)N/N=C/c2cc(Br)ccc2O)cc1	100*	-5.6*	i	i	nt	nt	CHT inh conf=67%*;HEK293 CHT ctr=i;TMEM16A reconf=20%*;HEK293 Ca mobil=i;Parental YFP cnt=-0.89;ClC-1 inh=-12
Cc1ccc(Cl)cc1N1CCN(C(=O)C2CCC(=O)N(C3CCCCCC3)C2)CC1 (configuration not stated)	100*	i	9.2*	i	24*	i	TMEM16A reconf=18%*;HEK293 Ca mobil=i;Parental YFP cnt=-1.3;ClC-1 inh=-16
Cc1cc(C)nc(N(C#N)CC(=O)N(c2ccccc2)C(C)C)n1	i	i	i	i	nt	nt
OCC1(Cc2ccccc2)CCN(Cc2cnc(-c3ccc(Cl)cc3)nc2)CC1	i	i	i	i	nt	nt	TMEM16A reconf=i;HEK293 Ca mobil=i;Parental YFP cnt=-1.1;ClC-1 inh=-4
O=C(NCc1ccccc1)c1ccc2c(=O)[nH]c3c(C(=O)NCC4CCCO4)sc(=S)n3c2c1 (configuration not stated)	i	i	i	i	nt	nt
Cc1ccc(OCc2nc(C#N)c(NCc3ccc4c(c3)OCO4)o2)cc1	25*	i	7.5*	i	30*	i	TMEM16A reconf=16%*;HEK293 Ca mobil=i;Parental YFP cnt=-1.1;ClC-1 inh=-8
CC(=O)/C(=N/Nc1ccc(Br)cc1)Sc1cccc2cccnc12	i	i	i	i	nt	nt
Cc1cc(C)n2c(Nc3ccc4c(c3)OCCO4)c(-c3ccc(C)o3)nc2n1	i	i	9.7*	i	83*	-50*	TMEM16A reconf=i;HEK293 Ca mobil=i;Parental YFP cnt=-1.2;ClC-1 inh=0
COC(=O)c1ccc2nc(Nc3nc4ccc(F)cc4s3)sc2c1	i	i	i	i	nt	nt
COC(=O)C1(Cc2cc(-c3cccc(Br)c3)no2)CCN(C(=O)OC(C)(C)C)CC1	i	i	i	i	nt	nt
COc1ccc2c3c(cccc13)C(=O)N(O)C2=O	i	i	i	i	41*	-30*
COc1cccc(/C=C/C(=O)Nc2ccc(C(=O)Nc3cccc(S(N)(=O)=O)c3)cc2)c1OC	i	i	i	i	nt	nt
CC(C)C(=O)N1CCN(c2ccccc2NC(=O)c2ccc(C#N)cc2F)CC1	i	i	7.7*	i	54*	i
C=CC[C@H](CC(=O)NCCO)C(=O)N[C@H](COC(=O)[C@@H](CC=C)CC(=O)OC(C)(C)C)Cc1ccccc1	nt	nt	nt	i	nt	nt
Cc1cccc(-c2sc(Nc3ccccc3)n[n+]2-c2ccc(F)cc2)c1	i	i	8.9*	i	52*	i
CC(C)c1nc(SCC(=O)Nc2nc3c(s2)CCCC3)c2ccccc2n1	25*	i	9*	i	28*	i	TMEM16A reconf=i;HEK293 Ca mobil=i;Parental YFP cnt=-1.1;ClC-1 inh=-10
CC(C)c1cc(C(=O)N2CCCC(CCC(=O)N3CCN(c4ccccn4)CC3)C2)no1 (configuration not stated)	25*	-6*	i	i	nt	nt	CHT inh conf=47%*;HEK293 CHT ctr=i;TMEM16A reconf=i;HEK293 Ca mobil=i;Parental YFP cnt=-1;ClC-1 inh=-18
COc1ccc(NC(=O)CCC(=O)c2cccs2)cc1S(=O)(=O)Nc1ccccc1Cl	i	i	i	i	nt	nt
CCCCNc1cc(C)nc(NCc2ccccc2)n1	25*	i	9.2*	i	33*	i	TMEM16A reconf=34%*;HEK293 Ca mobil=22%*;Parental YFP cnt=-1.2;ClC-1 inh=-24
CCCC(CCC)C(=O)Nc1ccc2c(c1)N(C(=O)CN1CCN(C)CC1)c1ccccc1CC2	i	i	6.7*	i	29*	i
COc1cccc(CNCCc2c[nH]c3ccccc23)c1OCc1ccccc1	25*	i	i	i	nt	nt	TMEM16A reconf=54%*;HEK293 Ca mobil=i;Parental YFP cnt=-0.85;ClC-1 inh=-18
SMILES	ANO1 block	CHT block	CHT allo act	ANO1 activ	CHT act confirm	HEK293 MP dye	others
CCOC(=O)c1cnc2cc(C)ccn2c1=O	i	i	8.5*	i	52*	-49*
Cc1cc(Oc2ccc(C)c(Cl)c2)nc(SCC(=O)c2ccccc2)n1	i	i	7.2*	i	56*	i
Cc1ccc(C(=O)NC(=S)N2CCN(c3ccccc3F)CC2)cc1	i	i	i	i	nt	nt
Cc1cc2nc(Cl)c(Cl)nc2cc1C	i	i	i	i	nt	nt
O=c1[nH]c2ccccc2n1C1=CCNCC1	nt	nt	nt	i	nt	nt
O=C(COc1cccc(Cl)c1)N/N=C\c1cc2ccccc2nc1Cl	i	i	i	i	nt	nt
Cc1ccc(Oc2ccccc2NC(=O)CSCC(=O)Nc2cc(C)on2)cc1	i	i	i	i	0	i	TMEM16A reconf=22%*;HEK293 Ca mobil=i;Parental YFP cnt=-1;ClC-1 inh=-11
COC1=C(Nc2ccccc2OC)C(=O)c2ccccc2C1=O	i	i	8.7*	i	37*	-41*
N#CC(/C(=N/S(=O)(=O)c1cccs1)c1ccccc1)c1nc2ccccc2[nH]1 (configuration not stated)	i	i	i	i	nt	nt
COc1ccccc1NS(=O)(=O)c1cc([N+](=O)[O-])ccc1N/N=C/c1sc(N2CCOCC2)nc1-c1ccccc1	i	i	i	i	23*	i
O=C(Nc1ccccc1O)c1ccccc1O	100*	-8.9*	i	i	nt	nt	CHT inh conf=40%*;HEK293 CHT ctr=i;TMEM16A reconf=32%*;HEK293 Ca mobil=i;Parental YFP cnt=-1;ClC-1 inh=-26
